The values that follow come from the supplement of paper PMC6555819.

For the first assay, the system named is RARg:RXRa (NR concentration 270 nM, RXRa partner concentration 90 nM). Put plainly: PBM binding z-score (relative to random genomic background probes); higher = stronger binding; sequences stand for … in GC…GCGATTGACAGCGTAGAATGAAGG
Summed up: (§1)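 Antibodies against each partner of ligand-free nuclear receptor dimers (one per run) detected binding on custom Agilent 4×180K protein-binding microarrays after 1 h incubation. The double-stranded probes had 34-nt variable regions carrying direct-repeat seeds, single-nucleotide variants, half-site ablations and random human genomic background sequences. Binding z-scores, from regression-normalized fluorescence, use the random background probes as reference.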
The sequence ATCTCTAGGTAAAGTCCAGTGAAAGATCGATAGA gave a PBM binding z-score of 0.207.
Still for that read-out and setting: with AGAACGAGGGCAATGAGTTGATAGGACGGGTGGC the figure was 1.22.
The same measure, in the same setting: with ATGTCTAGGTAAAAGTTCAGTGAATCCCGAGGAT the figure was 1.91; with ATACCAAGGGGATCGTGAGGTCGTTGATACTAAC, 0.522; with GCGACTGGGGCAAAGCAGGTTACCGTAAGGTTGG, 0.477.
ATAGCAAGGTGATCGTGAGGTCGTTGATACTAAC: the PBM binding z-score turned out to be 2.12.
On the same count and under the same terms, with TCATATAGGTAAAAGGTGAAAGTCGGTGTGGTAA the figure was 2.24; with AGAATGAGGTTATGCGTAGATCAGGGAAGAAAGT, 1.51; with CGTACGAGGGCATGAGTTGATAGCAAATGCCGAT, 1.38.
Same read-out and setting: with TCTTGTAGATCAAGCAGGTTAAGCAAGCCTGAGT the figure was -0.0759; with AATACAGGCTCACTAGGCCAGAGTAGGTACGAAT, -0.402.
Same read-out and setting: with GGAACGAGGGCCAAGTTGATAGCATCTGTCGACG the figure was 0.0796; with CCTAGTTGGTCAGGAGGACACACACCGGATATGA, 1.2; with GCTTACGGGTCAAAGGTTATAGCTTGAATAGAAT, 6.69.
In turn, TATACAGGGTCAAAGGCCCGAGTACGAATGTCGA showed a PBM binding z-score of 5.28.
Still for that read-out and setting: with TCTATAAGTTGAAGGGCAACCGACGAGTCCGTTT the figure was 0.829.
The same measure, in the same setting: with CCAGACAGGTGAGCAGGTAACTCAGCCTCGATTA the figure was 0.113; with ACTAGCAGGCCAATTTTGGGTCACTCAAACAAAG, 1.59.
The same measure, in the same setting: with CGTCCAAGTTCAAGGTCAGTGAAAGAGACTCGAA the figure was 4.76; with CGTCCAAGATCAAAGGTCAGTGAAGAGATGACGG, 4.65; with CGTCAAAGTTCAAGGTAACGTAACAGAAAGCAGC, 5.25.
Sequence TGAATAAGGTTAAAGATCAGGGAACGTGGCGTCG gave a PBM binding z-score of 2.51.
Same read-out and setting: with CGTCCAAGGTCAATGCTAGGTCAATGAAAGCATT the figure was 7.66; with TAGCCTAGGTCATTGGGCCACTATAGTACGCATC, 3.84.
Still for that read-out and setting: the figure for GCACATAGGTAATACAAGGTGAAAGTCCGATTGT is 0.572; for TCATATAGGTACAGGTGAAAGTCGAACGATATGA it is 0.866.
The same measure, in the same setting: the figure for CCTCGGAGGACAACAGGAGGCCAGAGCTGCCAGA is 0.553; for CCTGCTAGGTCAGGGTCAGCTAATCTACAGTATG it is 4.45.
Regarding GCAGAGAGGTGAAACGCAGGTAACTCAGGGTGGC, the PBM binding z-score turned out to be 2.59.
Same read-out and setting: with CGAACTAGGTCAGTGACAGGACAGTGAATAGTAA the figure was 3.47; with GCTTATGGGTCAAAGGTTATAGCATGAATAGAAT, 6.53; with CCTTACGGGTCACTCCGGGTTATAGCATCGGAGT, 4.46.
Same read-out and setting: with GGAACGAGGGCACGTTGATAGCAGAGTTTGATGG the figure was 1.53; with GGAACGAGGGCAAAGTTGATATCATCTGTCGACG, 2.14; with ACTACTAGTTGAGACGAGGGCAACCGATAGGTTG, 0.816.
CGTCCAAGGGCAAAGGTCAGTGAAGAGATGACGG returned a PBM binding z-score of 6.32.
The same measure, in the same setting: the figure for ATATGTAGGTTAGCTGGGTTCATTCAGACTAGGC is 1.58; for CCGAGTAGGTTATGGGTCATTCAGGCAACGGTGA it is 2.52; for GCTGCTAGGTCAGGGTGGTCAGCTAACGGGTACG it is 2.91.

In the next assay the test system is RARg homodimer (NR concentration 270 nM). The assay is described as above. Summed up: as §1
In turn, ATCTCTAGGTAAAGTCCAGTGAAAGATCGATAGA yielded a PBM binding z-score of 0.536.
The same measure, in the same setting: with AGAACGAGGGCAATGAGTTGATAGGACGGGTGGC the figure was 1.39; with ATGTCTAGGTAAAAGTTCAGTGAATCCCGAGGAT, 1.91.
The same measure, in the same setting: with ATACCAAGGGGATCGTGAGGTCGTTGATACTAAC the figure was 0.278; with GCGACTGGGGCAAAGCAGGTTACCGTAAGGTTGG, 0.183.
The same measure, in the same setting: with ATAGCAAGGTGATCGTGAGGTCGTTGATACTAAC the figure was 0.811; with TCATATAGGTAAAAGGTGAAAGTCGGTGTGGTAA, 1.17.
For AGAATGAGGTTATGCGTAGATCAGGGAAGAAAGT, the PBM binding z-score is 1.09.
Still for that read-out and setting: the figure for CGTACGAGGGCATGAGTTGATAGCAAATGCCGAT is 1.57; for TCTTGTAGATCAAGCAGGTTAAGCAAGCCTGAGT it is -0.399.
As to AATACAGGCTCACTAGGCCAGAGTAGGTACGAAT, the PBM binding z-score is -0.0557.
Still for that read-out and setting: the figure for GGAACGAGGGCCAAGTTGATAGCATCTGTCGACG is 0.46; for CCTAGTTGGTCAGGAGGACACACACCGGATATGA it is 1.73; for GCTTACGGGTCAAAGGTTATAGCTTGAATAGAAT it is 4.63.
On the same count and under the same terms, with TATACAGGGTCAAAGGCCCGAGTACGAATGTCGA the figure was 4.67; with TCTATAAGTTGAAGGGCAACCGACGAGTCCGTTT, 1.07.
Same read-out and setting: with CCAGACAGGTGAGCAGGTAACTCAGCCTCGATTA the figure was 0.308; with ACTAGCAGGCCAATTTTGGGTCACTCAAACAAAG, 1.25.
As for CGTCCAAGTTCAAGGTCAGTGAAAGAGACTCGAA, the PBM binding z-score stood at 5.33.
In turn, CGTCCAAGATCAAAGGTCAGTGAAGAGATGACGG returned a PBM binding z-score of 4.54.
Still for that read-out and setting: the figure for CGTCAAAGTTCAAGGTAACGTAACAGAAAGCAGC is 5.88; for TGAATAAGGTTAAAGATCAGGGAACGTGGCGTCG it is 1.72.
On the same count and under the same terms, with CGTCCAAGGTCAATGCTAGGTCAATGAAAGCATT the figure was 6.89; with TAGCCTAGGTCATTGGGCCACTATAGTACGCATC, 4.24; with GCACATAGGTAATACAAGGTGAAAGTCCGATTGT, 0.547.
Still for that read-out and setting: the figure for TCATATAGGTACAGGTGAAAGTCGAACGATATGA is 0.834.
Turning to CCTCGGAGGACAACAGGAGGCCAGAGCTGCCAGA, the PBM binding z-score came to 1.08.
Same read-out and setting: with CCTGCTAGGTCAGGGTCAGCTAATCTACAGTATG the figure was 5.23; with GCAGAGAGGTGAAACGCAGGTAACTCAGGGTGGC, 1.21.
CGAACTAGGTCAGTGACAGGACAGTGAATAGTAA gave a PBM binding z-score of 3.9.
On to GCTTATGGGTCAAAGGTTATAGCATGAATAGAAT, for which the PBM binding z-score was found to be 4.48.
The same measure, in the same setting: the figure for CCTTACGGGTCACTCCGGGTTATAGCATCGGAGT is 4.12.
The same measure, in the same setting: the figure for GGAACGAGGGCACGTTGATAGCAGAGTTTGATGG is 2; for GGAACGAGGGCAAAGTTGATATCATCTGTCGACG it is 1.97.
Consider ACTACTAGTTGAGACGAGGGCAACCGATAGGTTG, for which the PBM binding z-score came out at 0.767.
Same read-out and setting: with CGTCCAAGGGCAAAGGTCAGTGAAGAGATGACGG the figure was 5.49; with ATATGTAGGTTAGCTGGGTTCATTCAGACTAGGC, 0.836; with CCGAGTAGGTTATGGGTCATTCAGGCAACGGTGA, 2.15.
The same measure, in the same setting: with GCTGCTAGGTCAGGGTGGTCAGCTAACGGGTACG the figure was 3.73.
